About 3,700 (7%) of roughly 53,000 sequences were called active. Shown is part of a subset that was picked to be rich in actives. Values without a mark were called inactive.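 Rule for the calls: active = gene knockdowns whose robust z-score for IL-1 alpha signal is at least 2 or at most -2, so actives lie on both sides; inactive = the rest.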

This assay can be described thus: Components of the Cytosolic LPS Sensing Pathway: Gene Identification via Genome-wide siRNA Screen.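 Note: robust z of the log signal after scaling to non-targeting control siRNA wells of the plate.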 To be noted: RAW264.7 macrophages, IL-1a HTRF, actives lie on both sides, screened at 100 nM (by protocol), cells primed 5 h with Pam3CSK4 first. The essentials:
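Supernatant IL-1a by HTRF from RAW264.7 cells primed with Pam3CSK4 (5 hours) and transfected with LipidA (24 hour) after 48h siRNA knockdown at 100 nM; cell viability checked with CellTiter-Glo.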
In the case of GGACAUUAAGAGUGGAAAGTT against Nucb1, the z-score is 0.777.

Turning to GGCACUCAAUGGUGAGCAATT against Sipa1, the z-score is 2.03 (active).

As for GCGCAGCACAGGUUUUGAATT against Klf10, the z-score is -0.217.

On to GCUCAAAUUGAGUCCUUAUTT against Ccdc122, for which the z-score was -0.548.

Turning to CCCAGUUAUCCUGAAAAGUTT against Ears2, the z-score is 0.526.

Regarding GCAAAUUAAGCACUGUAAGTT against Dennd1b, the z-score is 0.379.

For CCAGGUGUAUAAUAAGAUGTT against Atp8b3, the z-score was 0.271.

Regarding GGUACUUUAUAGGAACAGUTT against Zbtb41, the z-score is -0.973.

Consider GGCUUUGAGAGGAACACCATT against Sh2d4b, for which the z-score was -2.49 (active).

Regarding GGAUCCUAAAACUGAGGAATT against Crtc2, the z-score was 0.22.

As for GGAAGUUCGAUGUUCCUAGTT against Cep85, the z-score is 0.779.

For the sequence GGUCAAUUAUGAAGCACCUTT against Pabpc4, the z-score was 0.158.

GGGCACAAAGAUAUGAAUATT against Lgals3bp: the z-score is 0.147.

Turning to GCACCUCUUGGACAAAAUUTT against Tsc1, the z-score was -1.59.

Take CCUGCUUGCCAACACCAUATT against Slc39a13: the z-score is -2.2 (active).

With “UUUACCUUGUCACCGUCUUTT against Olfr1029”, the z-score was 1.03.

Take GCAGUUGCGUUCUAUUGAATT against Ccdc86: the z-score is 0.179.

Consider GCCACUAAAUCCUGUUUCCTT against Ydjc, for which the z-score is -0.0858.

For the sequence CCGAUUUUGUGGCCUCAUGTT against Emg1, the z-score was -0.578.

Regarding CCAUUGAAAUUUCCAUCUGTT against Baalc, the z-score was 0.115.

For CGGAAAUGUAAGUACUUUATT against Taf13, the z-score is 2.25 (active).

For GCUAUGGUAGCUGAUAACATT against Rell1, the z-score was 1.21.

For the sequence GGUAAAACAGGUAUGUCGCTT against Ramac, the z-score is 0.48.

In the case of GGAAGAUGAAAGUUCCAUATT against Ankar, the z-score is 1.17.

GGAAUUCAGUGAAUGUCAUTT against Gapvd1: the z-score is -2.28 (active).

Take GGUGUGAUUGAAGAAGCGGTT against Gpr37: the z-score is -0.463.

As for GGGUUUGAACUGGUGAUUGTT against Cenpp, the z-score is -0.525.

Consider GCCUCUCUGGUGAACUUAGTT against Ccar1, for which the z-score was 0.0406.

With GGUGGAGAACCAUAUCACATT against Abcg4, the z-score is 0.105.

In the case of CCUAGAAAGAGGACUCAGATT against Abhd12, the z-score was -0.293.

With CCACAGGGAGACAUGAUAUTT against Coprs, the z-score is -0.292.

In the case of CCGACUGUUAAAGUGGUGUTT against Arih1, the z-score was 0.608.

Consider GCCUACAUAACCUUAAUAUTT against Slc4a10, for which the z-score is 2.2 (active).

For GGUAGCAUAGGCUAGCAUATT against Crcp, the z-score is 0.0494.

With GGCCAGGAAAUAUGAAAUATT against Phtf1, the z-score was -0.352.

Turning to GCACCAAUAUUAGGCUGACTT against Noct, the z-score is 1.73.

As to GCGUAACUACUACAUGAAUTT against Ano9, the z-score was -2.33 (active).

With “GGUAAGAAGACAAACACUCTT against Ly6g6d”, the z-score is 0.237.

For GUAUGAACCUAACACAUUCTT against Vmn1r188, the z-score was 0.493.

For the sequence GCCUCUUAAUGCUUUUGUATT against Sfxn1, the z-score was -0.272.

Consider GGAAGCUUCAAGCCAUGGUTT against Creb3, for which the z-score was -0.919.

As for UCUUACACUUCGUGUUCCATT against Gpr6, the z-score is 3.12 (active).

Consider GGCCUUUCACAACAUAAAATT against Chil6, for which the z-score was -0.808.

On to GGACUUGCCACCCAGGAAATT against Apba3, for which the z-score was -0.175.

As to GGGAUGUUUUGUUUUUAACTT against Mlc1, the z-score was 0.384.

Take GGCUCAAAACCACACCACUTT against Olfr477: the z-score was -2.75 (active).

On to GGCACUGCACUUUAACAUATT against Serpinb7, for which the z-score is -0.402.

Regarding UGUACUGAUACAUACUUCCTT against Olfr1249, the z-score was -0.487.

Consider GAAGAUGCCACGCUAAAAATT against Adam34, for which the z-score is 2.73 (active).

Regarding GGGAUCAAUGUCAUCCUUUTT against Nif3l1, the z-score was -0.442.

On to GGCCUCUUAUGUCAACCUGTT against Rpsa, for which the z-score is -1.57.

As to GGCUGUAAUGAGGACUGAUTT against Ss18l2, the z-score was 3.25 (active).

For the sequence GGCUGAAGAUCACCAAGAATT against Neurl1a, the z-score was -0.869.

As for GGACAAAUUGUAUGGCGAATT against Hecw2, the z-score was -0.402.

Take GGUAUGCAACCUUGCCUUUTT against Coa3: the z-score was 0.945.

Turning to GCCUACGAGGACAGUACAATT against Mst1r, the z-score was 1.16.

In the case of GGUCCUAUGGAUUAAUGCUTT against Ccn4, the z-score is 3.46 (active).

Take GGCUUGAUGAAGAGAAUAUTT against Oog4: the z-score is -1.45.

In the case of CGGAAGAAGCCAGUUAAGATT against Apol9b, the z-score was 0.665.

In the case of GGAGUUUGUAGCUGACAUCTT against Dcaf15, the z-score is -1.02.

Take GGAAGUAAAGAGGAUCUCATT against Vat1l: the z-score was -0.678.

Take CCAAUUGCUCUCCAUGAAATT against Coro1c: the z-score is 0.331.

Regarding GCAGUUUGUGGAUAUGUCATT against Treh, the z-score was 0.604.

Regarding GGAUUUUGGCCAAAUUGGUTT against Slc25a30, the z-score is -2.08 (active).

On to GGUGGACUACUCACGAUUCTT against Kcnj4, for which the z-score was 0.867.

Regarding CCUUUACGUUUCUGUGUCUTT against Slc37a4, the z-score was -1.19.

Turning to GGUGUCUCUGAAGAUUGAATT against Cdc6, the z-score is 0.345.

Regarding GCUUAACUAGUAUCCUAUGTT against Tas2r135, the z-score was -0.228.

As to GCAGAGAGAGCGUGAAUCCTT against AB124611, the z-score is 0.598.

With GGUAUGAUGAACAGUCCAGTT against Ep300, the z-score is -2.35 (active).

For GGAAGACAUAUUUCAACAGTT against Ehhadh, the z-score is -1.37.

With GGGAGUUAAACUUCUCUGCTT against Tlr13, the z-score is -0.0637.

On to GGACUAGCAAGGCAAGUGATT against Dnase2b, for which the z-score is 1.32.

On to GGAAAAAGAGGAUGAGUGCTT against Gm4861, for which the z-score is 2.01 (active).

As for GGGAACUGACAAAUGGAAGTT against Samsn1, the z-score is -0.0777.

Regarding CCUACCUUCAUUCGCUUCGTT against Cpz, the z-score is 2.61 (active).

In the case of CCGUUGCCUGAUAAGUUCUTT against Klf3, the z-score is 0.576.

For GGAAGUAUUAAUGUACAACTT against Msmo1, the z-score was 0.0519.

In the case of GCCCUCCGAGAAAAACAUCTT against Gjb5, the z-score was 2.05 (active).

As for GGGCAUCCUGGAUCAUCAUTT against Nlrp6, the z-score was -1.64.

For the sequence GCAGAGAUACCUAUCAAAGTT against Angptl4, the z-score is 1.16.

Consider CGAGGAUUUCUGUUACUUATT against Lyst, for which the z-score was 1.19.

CGACAAUCGACAAUCGUGCTT against Acta1: the z-score was -0.817.

As to GGCUUUCUUUUUGAAAGAATT against Arhgap10, the z-score is 0.78.

Take GGACACAGAAUGUUCUUGGTT against Rps3: the z-score was 0.029.

For the sequence GGCAUUGAGAUGCUGGAAATT against Trappc4, the z-score is 2.46 (active).

With GGAUAAGGAGAUGAAUUCCTT against Aard, the z-score is 1.01.

GCCCACAGUCAUUAAACUATT against Nipal4: the z-score was 0.723.

In the case of GGCUAAUAGACUUAUUAGGTT against Cdip1, the z-score was 0.45.

Take GGAACAGAAACAAGGUUUUTT against Zfand2a: the z-score is 0.962.

With GGCUUUAAUCCUAACCCUATT against Zfp3, the z-score was -0.658.

GCCGAGCUCAUCAUCAUGATT against Prss40: the z-score was 2.5 (active).

With GCUGGAUACUAAUUGCUUATT against Parva, the z-score was 1.27.

In the case of “GCACAAUAAUAAUGACACUTT against AI597479”, the z-score is 2.76 (active).

As to CCAUCUUGAAGAUUCGUUCTT against Olfr486, the z-score was -1.24.

AGAGCAAAAACUCGAGCACTT against Sox15: the z-score is -0.253.

Consider CCUGGUAUAUUACCGCUUCTT against P3h4, for which the z-score is 0.519.

Take CCCUGAAACAAUGAAUACATT against Serpini1: the z-score was 0.325.

With GCAAUACUAUUCAGUCCAUTT against Gnai3, the z-score is -2.45 (active).

For the sequence GGAAGAUGAUUAUGAAGAUTT against Apc, the z-score is -0.143.

In the case of GCCCAUAAACUGAUGGUGGTT against Tbc1d24, the z-score is -0.45.

Take GCCUAGCUGAAAACGUGUCTT against Cog4: the z-score was 5.04 (active).

For the sequence GUGUGCUAUGAGCAAUGCCTT against Sprr2a1, the z-score is -1.34.

Consider GGAGGUGGAACUGCUGUAUTT against Fam180a, for which the z-score is -0.257.

As for GCCCAUUAAUGGGAUAUAATT against Ccdc134, the z-score is 0.148.

As to GGCAAAACAACUUUAUUCCTT against Ucp2, the z-score was 1.14.

As for GUCACAAGCUGUCCAACAATT against Ndufa7, the z-score was -2.25 (active).

Take CCUCAUCCUUAGUUGUUUUTT against Ift88: the z-score is -0.15.

For the origin of these results see PubChem BioAssay AID1508600 (Functional Genomics Laboratory (NCATS/FGL), 2020).
